# The campaign covered roughly 96,000 compounds. About 19,000 (20%) were called active.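 The calls were made as follows: active = blocking of liver enzyme CYP2C9 beyond about 50% at 5 µM (limit read from the data); inactive = the rest.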 These entries were drawn from the full list.
# Target: Cytochrome P450 2C9 (Homo sapiens) (UniProt P11712)
# Test: blockers of cytochrome P450 2C9 activity – biochemical, luminescence, ADME assay, primary screen (AID 777)
# Conditions: CYP2C9 Supersomes, luciferin-H conversion, at 5 µM, stronger effect = higher value
# Chain of Cytochrome P450 2C9 (Homo sapiens) (P11712 whole entry, looked up): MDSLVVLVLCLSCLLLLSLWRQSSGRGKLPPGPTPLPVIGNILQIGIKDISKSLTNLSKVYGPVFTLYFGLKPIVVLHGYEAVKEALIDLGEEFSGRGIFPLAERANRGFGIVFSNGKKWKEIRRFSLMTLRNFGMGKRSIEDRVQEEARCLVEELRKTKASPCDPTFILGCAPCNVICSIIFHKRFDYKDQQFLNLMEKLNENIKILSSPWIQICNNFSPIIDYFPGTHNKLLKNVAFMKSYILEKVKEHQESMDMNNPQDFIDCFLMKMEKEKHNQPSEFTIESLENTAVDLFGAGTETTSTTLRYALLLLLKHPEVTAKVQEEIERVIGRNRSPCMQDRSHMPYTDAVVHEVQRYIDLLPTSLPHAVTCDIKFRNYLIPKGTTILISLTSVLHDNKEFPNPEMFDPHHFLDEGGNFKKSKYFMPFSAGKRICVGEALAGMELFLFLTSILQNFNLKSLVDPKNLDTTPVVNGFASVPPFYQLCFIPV
row,Structure (SMILES),inhibition
1,CCOC(=O)N1CCN(CC(=O)c2c(C)[nH]c3ccccc23)CC1,-60.1% (inactive)
2,COC(=O)c1ccc(S(=O)(=O)N2CCC(c3nc4ccccc4o3)CC2)cc1,16.8% (inactive)
3,CCc1ccc(/C=N/NC(=O)c2ccc(OC3CCCC3)cc2)s1,-41.1% (inactive)
4,Cc1nc(C)c(C(=O)N(c2ccc(C)c(C)c2)C(C(=O)NCc2ccco2)c2ccccc2)s1 (stereo unspecified),46.6% (inactive)
5,CCCCCOC(=O)c1ccc(N2C(=O)C3C4C=CC(C4)C3C2=O)cc1 (stereo unspecified),46.3% (inactive)
6,CN(CC#CCC(c1ccccc1)c1ccccc1)C(C)(C)C,25.6% (inactive)
7,Cc1ccc(-c2nn(-c3ccccc3)cc2/C=N/NC(=O)c2ccc3c(c2)OCO3)cc1,76.1% (active)
8,Cc1ccc(-c2nnc(SC(C)C#N)n2N)cc1 (stereo unspecified),1.1% (inactive)
9,O=C(O)/C=C/C(=O)Nc1ccc(F)cc1F,3.9% (inactive)
10,Cc1cc(=O)n2nc(N3CCCC3C(=O)NCCCN3CC(C)CC(C)C3)sc2n1 (stereo unspecified),1.8% (inactive)
11,CCCn1c(=NC(C)=O)c(C(=O)OCC)cc2c(=O)n3ccccc3nc21,17.1% (inactive)
12,CSCCC(NS(=O)(=O)c1ccc2c(c1)oc(=O)n2C)C(=O)NC1CCCc2ccccc21 (stereo unspecified),-0.6% (inactive)
13,Cc1ccnc(N2CCCC(C(=O)Nc3cc(F)ccc3C)C2)n1 (stereo unspecified),90.4% (active)
14,CC(C)NS(=O)(=O)c1ccc(CCC(=O)N2CCOCC2)cc1,0% (inactive)
15,NC(=O)CSc1oc(-c2cccs2)nc1S(=O)(=O)c1ccccc1,30.5% (inactive)
16,COc1ccc(SCc2noc(C(=O)NCC3CCCO3)c2C(=O)O)cc1 (stereo unspecified),20.1% (inactive)
17,COc1ccccc1NS(=O)(=O)N(C)C,-23% (inactive)
18,CC(C)=C(NC(=O)c1ccco1)C(=O)NCCc1nc2ccccc2[nH]1,-29.7% (inactive)
19,CCOc1ccc(C(C)C)cc1S(=O)(=O)n1nc(C)cc1C,91.3% (active)
20,CCOC(=O)c1cc2cc(C)ccc2[nH]1,13.9% (inactive)
21,COc1ccc(N2CCN(Cc3cc(=O)oc4ccc5ccccc5c34)CC2)cc1,22.6% (inactive)
22,FC(F)(F)c1cc(-c2cccs2)nc(NCc2ccco2)n1,60.7% (active)
23,CC1CCN(c2nc3c(c(=O)[nH]c(=O)n3C)n2CCCc2ccccc2)CC1,40.9% (inactive)
24,ONC(=Nc1ccc(Cl)cc1)c1ccccc1Cl,40.4% (inactive)
25,Cc1ccc(-n2c(=O)cc(N3CCN(Cc4ccccc4)CC3)[nH]c2=O)cc1,22.1% (inactive)
26,CCOC(=O)C1=NNC2(c3ccc(Cl)cc3)C(=O)N(c3cc(C)cc(C)c3)C(=O)C12 (stereo unspecified),64.1% (active)
